Screens from PubChem BioAssay.
An excerpt weighted towards active compounds, which were near 0.51% of everything screened.
E coli growth-1 – bacterial growth inhibition, counter-screen for AddAB inhibitors | E. coli V3065 growth, OD600 absorbance, 18 h | inhibition, % at 11.9 µM | hit rate 0.27% among 330,000;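 active = inhibition above the campaign's mean inhibition across all tested compounds plus 3 SD, cut at about 9.9% in these data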;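 note: uninfected addAB+ strain grown without phage in ampicillin broth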
Tat export inh – E. coli Tat transport inhibition; hit rate 0.036% among 340,000; AID 488895; E. coli MC4100 TorA-mCherry Tat export, fluorescence; inhibition, % at 10 µM;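 active = mean replicate inhibition at least 50% and at least half of replicates individually reaching 50%; inconclusive = only one of the two criteria met; inactive = neither criterion met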;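 note: exported cargo escapes ClpAP degradation while cytoplasmic cargo is degraded and loses fluorescence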
AddAB inh – less growth of phage-infected E. coli with AddAB; E. coli expressing H. pylori AddAB, absorbance growth; inhibition, % at 11.9 µM; hit rate 0.29% among 330,000; AID 435030; in the data active = inhibition above about 12%
E coli growth-2 – inhibitors of Escherichia coli growth; OD600, 23 h; hits give low values; OD600 absorbance (concentration not given with the values); hit rate 0.21% among 330,000; AID 1053175;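 active = OD600 absorbance below the run mean of sample wells minus 3.6 SD, in any replicate, cut at about 0.56 in these data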
phage Ecoli inh – E. coli growth loss with phage present; growth absorbance; inhibition, % at 11.9 µM; hit rate 0.26% among 360,000; in the data active = inhibition above about 11%
AddAB confirm – confirmation screen: growth loss of phage-infected E. coli expressing H. pylori AddAB | shares compounds with AddAB inh | E. coli V3065 expressing H. pylori AddAB, T4 phage, OD; T4 phage with gene 2 nonsense mutations | inhibition, % at 11.9 µM | hit rate 64% among 880 | AID 488942;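 active = mean inhibition above a set limit taken from the earlier primary screen, cut at about 13% in these data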;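 note: higher means less bacterial growth since AddAB block lets phage replicate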
RecBCD counter – counter-screen: growth loss of RecBCD+ E. coli with mutant T4 phage | E. coli V66 + mutant T4 phage, OD growth | AID 488955 | hit rate 73% among 880 | inhibition, % at 11.9 µM | shares compounds with AddAB inh;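 active = mean inhibition above the mean of solvent-only control wells plus 3 SD, cut at about 4% in these data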;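 note: optical density read after an 18 h incubation at 37 °C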
bact viab count – counter-screen for AddAB inhibitors: inhibitors of bacterial viability | hit rate 35% among 880 | AID 488956 | inhibition, % at 11.9 µM | shares compounds with AddAB inh | absorbance (AddAB counterscreen); in the data active = inhibition above about 25%
Of the large screens only hits and unclear results are named; the others gave an inactive call (follow-up assays come after a bar, where shown).

Oc1c(Cl)cc(Cl)cc1C=NNC(=S)NC1CC2C=CC1C2 (stereo not given)	none (no result: E coli growth-1, Tat export inh, AddAB inh, phage Ecoli inh)
CCOC(=O)N1CCN(C(=O)CCCn2c(=S)[nH]c3ccsc3c2=O)CC1	E coli growth-1 24.5, AddAB inh 25.1 | AddAB confirm inactive | RecBCD counter inactive | bact viab count inactive
CCC(c1nnnn1CS(=O)(=O)c1ccc(C)cc1)N1CCN(c2nc3ccccc3s2)CC1 (stereo not given)	E coli growth-1 32, AddAB inh 44 | AddAB confirm inactive | RecBCD counter inactive | bact viab count inactive
COc1cc(NC(=O)c2ccc([N+](=O)[O-])o2)ccc1NC(=O)c1ccco1	E coli growth-1 12, AddAB inh 16 | AddAB confirm 74 | RecBCD counter 6.7 | bact viab count inactive
CC(Sc1ccsc1[N+](=O)[O-])C(=O)NCc1ccco1 (stereo not given)	AddAB inh 14 | AddAB confirm 23 | RecBCD counter inactive | bact viab count inactive
CCC(C)C(C(=O)N1CCN(C(=O)OC(C)(C)C)CC1)n1cc(-c2cn(C(C)C(=O)N3CCN(C(=O)OC(C)(C)C)CC3)nn2)nn1 (stereo not given)	none (no result: E coli growth-1, Tat export inh, AddAB inh, phage Ecoli inh)
COc1ccc(OC)c(C2C/C(=N/O)C(C)C(c3cc(OC)ccc3OC)N2)c1 (stereo not given)	none (no result: E coli growth-1, AddAB inh, E coli growth-2)
NC(=O)c1ccsc1NC(=O)COC(=O)c1ccc([N+](=O)[O-])o1	E coli growth-1 13, AddAB inh 97 | AddAB confirm 97 | RecBCD counter 8.3 | bact viab count inactive
CCCOc1ccc(S(=O)(=O)n2cc(F)c(=O)[nH]c2=O)cc1	AddAB inh 13.1 | AddAB confirm inactive | RecBCD counter inactive | bact viab count inactive
NC(=O)NN=Cc1cccc(C(F)(F)F)c1	none (no result: E coli growth-1, Tat export inh, AddAB inh, phage Ecoli inh)
Oc1ccc2ccccc2c1C=NNc1nnc(-c2ncc[nH]2)c2ccccc12	none (no result: E coli growth-1, Tat export inh, AddAB inh, phage Ecoli inh)
COc1ccc(OC2C=CC(c3ccccc3)OC2COC(=O)CCC(C)=NOC(C)c2cn(C3COCC3O)nn2)cc1 (stereo not given)	none (no result: E coli growth-1, Tat export inh, AddAB inh, phage Ecoli inh)
COc1cc(CCCN2CCNCC2c2ccccc2)cc(OC)c1OC (stereo not given)	none (no result: E coli growth-1, Tat export inh, AddAB inh, phage Ecoli inh)
COc1ccc(OC)c(-c2c3cc(O)c(=O)cc-3oc3cc(O)c(O)cc23)c1	AddAB inh 14 (no result: E coli growth-2, phage Ecoli inh) | AddAB confirm inactive | RecBCD counter inactive | bact viab count inactive
O=C(NCCSc1c[nH]c2ccccc12)c1ccco1	E coli growth-1 27, AddAB inh 81 | AddAB confirm inactive | RecBCD counter inactive | bact viab count inactive
Cc1ccc(-c2noc(N=O)c2NO)cc1	E coli growth-1 19, AddAB inh 24 | AddAB confirm 33 | RecBCD counter 7.9 | bact viab count 31
Cc1ccccc1NC(C)C(=O)NN=Cc1c[nH]c2ccccc12 (stereo not given)	none (no result: E coli growth-1, Tat export inh, AddAB inh, phage Ecoli inh)
CC1=NN(C(=O)c2ccc(Cn3ccc([N+](=O)[O-])n3)cc2)C(O)(C(F)(F)F)C1 (stereo not given)	AddAB inh 14 | AddAB confirm inactive | RecBCD counter inactive | bact viab count inactive
COc1ccc(C(O)=Cc2nc3ccccc3n(-c3ccccc3)c2=O)cc1	none (no result: E coli growth-1, Tat export inh, AddAB inh, phage Ecoli inh)
C=C(C)C(=O)Nc1cccc(C2=NOC3(C2)CC(C(N)=O)N(C(=O)c2cc([N+](=O)[O-])cc([N+](=O)[O-])c2)C3)c1 (stereo not given)	none (no result: E coli growth-1, Tat export inh, AddAB inh, phage Ecoli inh)
Cc1ccc(N(C)C)cc1	none (no result: E coli growth-1, Tat export inh, AddAB inh, E coli growth-2)
CCC(=O)N1CCN(c2ccc(NC(=O)c3ccc([N+](=O)[O-])o3)cc2Cl)CC1	none (no result: E coli growth-1, AddAB inh)
C/C(=N\Nc1nc2ccccc2[nH]1)c1ccccn1	E coli growth-1 27.1, AddAB inh 27.0, phage Ecoli inh 26.6 (no result: E coli growth-2) | AddAB confirm 24.8 | RecBCD counter 14.2 | bact viab count inactive
O=C(NCCCn1ccnc1)C(=O)NCC(c1cccnc1)N1CCN(c2ccccc2)CC1 (stereo not given)	E coli growth-1 97.5, AddAB inh 96.9 | AddAB confirm inactive | RecBCD counter inactive | bact viab count inactive
C/C(=N\OCc1nc2ccccc2c(=O)n1/N=C/c1cc(C)cc([N+](=O)[O-])c1O)c1ccccc1	none (no result: E coli growth-2)
CCOC1OC(C(=O)N2CCN(Cc3ccc4c(c3)OCO4)CC2)=CC(c2ccc3c(c2)OCO3)C1CCCO (stereo not given)	none (no result: E coli growth-1, Tat export inh, AddAB inh, phage Ecoli inh)
CCCC(=O)NC(c1ccccc1OC)c1ccc2cccnc2c1O (stereo not given)	E coli growth-1 31, AddAB inh 34 (no result: phage Ecoli inh) | AddAB confirm 30 | RecBCD counter 26 | bact viab count inactive
